Consider 8 molecules from PubChem BioAssay (NCI).

This is part of a sample that, as a whole, favours compounds with a hit. Of some 83,000 tested, about 20% had one in any assay.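 Values shown are percent growth following 48 h exposure of cells in 96-well plates to a single concentration of compound; below 10 was considered active.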 A number with no mark means an inactive call. Activity calls are given as the source filed them.

Among the test systems are SK-MEL-2 melanoma; EKVX NSCLC; SN12C renal; UO-31 renal; TK-10 renal; ACHN renal; CAKI-1 renal; CCRF-CEM leukemia; MOLT-4 leukemia; RPMI-8226 leukemia; OVCAR-8 ovarian; OVCAR-5 ovarian; OVCAR-4 ovarian; SK-OV-3 ovarian; IGROV1 ovarian; OVCAR-3 ovarian; HS 578T breast; NCI/ADR-RES ovarian; A498 renal; SR leukemia.
What all share (test): NCI-60 one-dose screen, 48 h (100 = growth as untreated, 0 = no growth, -100 = all killed)
Holding throughout (settings): 10 µM unless noted

Turning to `NC1CCN(c2nc(Nc3cccc(C(F)(F)F)c3)c3c(=O)[nH]ccc3n2)CC1`, the growth with SK-MEL-2 melanoma is -77.6% (active); with EKVX NSCLC, 4.44% (active); with SN12C renal, -75.8% (active); with UO-31 renal it was -80.8% (active); with TK-10 renal, -26.9% (active); in the assay with ACHN renal, -70% (active). The growth in the assay on CAKI-1 renal is -13.8% (active); in the assay on CCRF-CEM leukemia it was -18.4% (active); in the assay on MOLT-4 leukemia, -37.9% (active); in the assay with RPMI-8226 leukemia, -45.4% (active); in the assay on OVCAR-8 ovarian it was -44.7% (active); in the assay with OVCAR-5 ovarian, 14.9%. In addition, the growth in the assay on OVCAR-4 ovarian was -49.7% (active); with SK-OV-3 ovarian, -76.1% (active); with IGROV1 ovarian, -46.2% (active); in the assay on OVCAR-3 ovarian, -72.2% (active); in the assay with HS 578T breast it was -24.5% (active); with NCI/ADR-RES ovarian, -30.8% (active).

With `O=c1c2cc(F)cc(Cl)c2sc2c(NCCCNCCO)nc3ccccc3c12`, the growth in the assay with SK-MEL-2 melanoma is 107%; in the assay on EKVX NSCLC, 88.2%; with SN12C renal, 83.4%; in the assay on TK-10 renal it was 100%; in the assay on ACHN renal, 83.8%; in the assay on CAKI-1 renal, 71.2%. The growth in the assay with A498 renal is 56.2%; in the assay with CCRF-CEM leukemia, 15.8%; in the assay with MOLT-4 leukemia, 60.6%; in the assay with SR leukemia, -6.83% (active); in the assay with OVCAR-8 ovarian, 95.7%; in the assay on OVCAR-5 ovarian, 93.7%. Also, the growth in the assay on OVCAR-4 ovarian was 79.1%; with SK-OV-3 ovarian, 93.9%; in the assay with IGROV1 ovarian it was 79.4%; in the assay on OVCAR-3 ovarian it was 96.1%; with HS 578T breast, 88.1%; in the assay with NCI/ADR-RES ovarian, 89.2%.

On to `COc1nc2ccc(C)cc2cc1-c1nc2c(cnn2-c2ccccc2)c(=O)[nH]1`, for which the growth with SK-MEL-2 melanoma was 60.5%; in the assay with EKVX NSCLC, 85.1%; in the assay with SN12C renal it was 98.3%; in the assay with TK-10 renal, 109%; in the assay on ACHN renal, 94.3%; in the assay with CAKI-1 renal it was 86.9%. Further, the growth in the assay on A498 renal was 72.7%; in the assay with CCRF-CEM leukemia, 79.4%; in the assay with MOLT-4 leukemia it was 75.2%; with RPMI-8226 leukemia it was 80.8%; with OVCAR-8 ovarian, 94%; in the assay with OVCAR-5 ovarian, 94.5%. Further, the growth with OVCAR-4 ovarian was 94.9%; in the assay with SK-OV-3 ovarian, 73.6%; in the assay with IGROV1 ovarian, 77.4%; with OVCAR-3 ovarian it was 50.2%; with HS 578T breast, 90.6%; in the assay with NCI/ADR-RES ovarian, 74.3%.

Regarding `NS(=O)(=O)c1ccc(N=Nc2ccc(-c3nn4cc(-c5ccccc5)nc4s3)cc2)cc1`, the growth in the assay on SK-MEL-2 melanoma is 99.4%; in the assay on EKVX NSCLC, 96.7%; in the assay with SN12C renal, 108%; with TK-10 renal it was 88.5%; in the assay on ACHN renal it was 99.8%; in the assay on CAKI-1 renal, 85.9%. Besides, the growth in the assay on A498 renal was 97.5%; in the assay with CCRF-CEM leukemia, 111%; in the assay on MOLT-4 leukemia, 105%; with RPMI-8226 leukemia, 105%; with OVCAR-5 ovarian, 103%; in the assay on OVCAR-4 ovarian, 99.7%. Besides, the growth with SK-OV-3 ovarian was 88.8%; with IGROV1 ovarian, 117%; in the assay with OVCAR-3 ovarian, 102%; in the assay with HS 578T breast it was 94.2%; in the assay with NCI/ADR-RES ovarian, 107%.

On to `COc1ccc(NC2=C(Br)C(=O)C(C)=C(C)C2=O)cc1`, for which the growth with SK-MEL-2 melanoma is 92.4%; in the assay with EKVX NSCLC, 83.5%; with SN12C renal, 79.6%; in the assay on TK-10 renal it was 172%; in the assay on ACHN renal, 85.6%; in the assay with CAKI-1 renal, 94.9%. The growth is 93.5% in the assay with A498 renal; -13.8% (active) with CCRF-CEM leukemia; -9.34% (active) in the assay with MOLT-4 leukemia; 2.06% (active) with SR leukemia; -29.7% (active) in the assay with OVCAR-8 ovarian; 102% in the assay with OVCAR-5 ovarian. The growth with OVCAR-4 ovarian is -99.6% (active); in the assay on SK-OV-3 ovarian, 69.4%; with IGROV1 ovarian, 41.3%; with OVCAR-3 ovarian, 60.3%; in the assay with HS 578T breast it was 96.9%; in the assay on NCI/ADR-RES ovarian, 80.6%.

As to `CCCCOc1nc2ccc(OC)cc2cc1-c1cc(-c2ccc(Cl)cc2)nc(-c2ccc(Cl)cc2)c1`, the growth is 103% in the assay on SK-MEL-2 melanoma; 98.2% in the assay with EKVX NSCLC; 101% in the assay on SN12C renal; 104% in the assay with TK-10 renal; 96.3% in the assay with ACHN renal; 104% with CAKI-1 renal. The growth in the assay with CCRF-CEM leukemia was 103%; in the assay with MOLT-4 leukemia, 113%; in the assay with SR leukemia, 107%; with OVCAR-8 ovarian it was 104%; in the assay with OVCAR-5 ovarian it was 98.7%; in the assay with OVCAR-4 ovarian it was 99.5%. Besides, the growth was 108% in the assay on SK-OV-3 ovarian; 105% with IGROV1 ovarian; 112% in the assay with OVCAR-3 ovarian; 100% with HS 578T breast; 105% with NCI/ADR-RES ovarian.

Regarding `C=CCNc1ccc2c3c(cccc13)C(=O)N(N1C(=O)c3cccc4cccc(c34)C1=O)C2=O`, the growth is 107% with SK-MEL-2 melanoma; 92.8% with EKVX NSCLC; 101% in the assay on SN12C renal; 105% with TK-10 renal; 103% in the assay on ACHN renal; 94.1% in the assay on CAKI-1 renal. Also, the growth with A498 renal was 119%; in the assay on CCRF-CEM leukemia, 109%; with MOLT-4 leukemia, 101%; in the assay with RPMI-8226 leukemia, 109%; in the assay on OVCAR-8 ovarian, 100%; in the assay with OVCAR-5 ovarian, 101%. The growth was 107% with OVCAR-4 ovarian; 108% in the assay on SK-OV-3 ovarian; 103% in the assay on IGROV1 ovarian; 97.2% in the assay on HS 578T breast; 101% with NCI/ADR-RES ovarian.

`N#Cc1c(Nc2cccc(Cl)c2)sc(C(=O)c2cc3cc(Cl)ccc3o2)c1N`: the growth in the assay on SK-MEL-2 melanoma was 71.4%; with EKVX NSCLC, 158%; in the assay with SN12C renal, 81.3%; in the assay on TK-10 renal, 127%; in the assay on ACHN renal, 112%; with CAKI-1 renal it was 151%. The growth is 128% in the assay on A498 renal; 52.8% with CCRF-CEM leukemia; 66.6% with MOLT-4 leukemia; 56.8% in the assay on RPMI-8226 leukemia; 67.4% in the assay on OVCAR-8 ovarian; 86.4% in the assay with OVCAR-5 ovarian. In addition, the growth was 92.5% with OVCAR-4 ovarian; 97.9% with SK-OV-3 ovarian; -8.05% (active) in the assay on IGROV1 ovarian; 111% in the assay on OVCAR-3 ovarian; 105% with HS 578T breast; 84.3% in the assay with NCI/ADR-RES ovarian.
